Experimental data taken from PubChem BioAssay AID900 (National Center for Advancing Translational Sciences (NCATS), 2007).
Several values for one entry are separate records, joined by “and”; a condition that tells them apart may be missing. Identical values can stand only once. The whole screen tested about 75,000 compounds, of which about 20 (0.03%) were called active. Another 1% or so got no clear call; they are omitted. Calls come from the whole dose curve; as a rule, active = well fitted inhibition curve with a large enough effect; inconclusive = small, poorly fitted or top-dose-only effect; inactive = flat fitted curve, though single readings scatter. These entries were drawn from the full list.

target: Caspase-1 (Homo sapiens) (UniProt P29466); test: qHTS Assay for Allosteric/Competitive Inhibitors of Caspase-1; conditions: Caspase-1 enzyme, Ac-WEHD-AFC fluorogenic rate; series mostly up to 57.5 µM
Excerpt: NIH Molecular Libraries Screening Centers Network [MLSCN]
NIH Chemical Genomics Center [NCGC]
PI Name: Dr. James Wells,
Dr. Enrique Perez-Paya, Dr.Janice Williams, Dr. Dennis Wolan, a person
The caspases (Cysteine Aspartyl Protease) comprise a related family of 14 dimeric proteases that are critical mediators of apoptosis (programmed cell death) and inflammation. The caspases represent an important class of drug targets for stroke, ischemia, cancer and inflammatory diseases. […] One goal of this project was to identify compounds that act as allosteric inhibitors via stabilizing the procaspase form of the enzyme. Previous work in Well's laboratory has shown that such allosteric inhibitors can be identified and these act by binding at the dimer interface of enzyme (Hardy, Lam et al., 2004).
The biochemical assay was configured using purified caspase 1 at a high enzyme concentration to promote formation of the homodimers and thus facilitate the identification of allosteric inhibitors. The overall goal was to identify reversible inhibitors with better drug-like properties than the currently available set of aspartyl-containing peptidomimetics that covalently bind the active site. Caspase 1 was assayed using the profluorescent substrate Ac-WEHD-AFC. After initiation of the assay with substrate the plates were rapidly read using an automated robotic system (Kalypsys, Inc.) to maintain consistent timing. A kinetic mode of detection was used where the initial rate was collected (estimated final product formation was ~10%). Compounds were screened as a concentration-titration series that ranged from 57 uM to 0.7 nM. Below is the protocol used for caspase 1.
NCGC Assay Protocol Summary:
Caspase 1 was prepared in buffer (50 mM HEPES pH 7.5, 50 mM KCl, 200 mM NaCl, 10 mM DTT, 0.1% CHAPS) at a concentration of 66.6 nM and 3 uL was dispensed to all wells using black solid Kalypsys 1536-well plates. 20 nL of DMSO containing compounds was added using a pin-tool (Kalypsys Inc.) to columns 5-48. Then 20 nL of DMSO solution from a control plate was added to columns 1-4. Controls were: Column 1, 16 point titration with each concentration in duplicate (1:1 dilutions in DMSO; final starting concentration was 57 uM) of the caspase 1 inhibitor Ac-WEHD-CHO (Alexis Biochemicals); Column 2, a 16 point titration with each concentration in duplicate of the free AFC fluorophore prepared in DMSO (Alexis Biochemicals), final starting was 40 uM; Column 3 neutral (DMSO only) control; Column 4: DMSO alone, to serve as a negative control (no substrate was added). Then 1 uL of 20 uM the substrate Ac-WEHD-AFC (Alexis Biochemicals) prepared in the same buffer was dispensed to all wells except columns 2 and 4 and the plates were immediately transferred (< 1 min) to the Viewlux. The plates were then exposed using 405 nm excitation/520 nm emission filters for 4 sec and read at 20 sec intervals for 3 min. Final enzyme concentration was 50 nM and the final substrate concentration was 5 uM.
Concentration-response curves were fitted to the data calculated from slope of the linear regression of fluorescent intensity versus time (the rate). The concentration-effect curves were then classified based on curve quality (r2), response magnitude and degree of measured activity. […] Inconclusive compounds had appreciable concentration-dependent effects on both the measured rate and the interpolated basal fluorescence intensity at the start of the reaction but where the basal fluorescent intensity was marginal (e.g. < 10-fold). Inconclusive compounds also encompass highly fluorescent compounds (>100-fold increases in fluorescent intensities values relative to controls) where artificial concentration-dependent decreases in the rate occurred at high compound concentrations due to fluorescent interferences.
Keywords: Caspase 1, proteases, profluorescent, MLSMR, MLSCN, NIH Roadmap, qHTS, NCGC

Activity change, negative = inhibition, inactive:
Oc1ccc2ccccc2c1C=NCc1c(O)ccc2ccccc12 -2.14% [at 11.5 µM], Cc1cn(COC/C=C/c2ccccc2)c(=O)[nH]c1=O, CC(C)=CCC/C(C)=C/CC/C(C)=C/CC/C(C)=C/CO, CCc1c(C)c2c(C)[nH]nc2oc1=O, CCCC[C@@H]1C[C@H]1C(NC(=O)c1ccc(-c2ccccc2)cc1)c1ccc(-c2ccccc2)cc1 (some centres undefined), Cc1c(C(=O)OCc2cc(=O)n3cc(Br)ccc3n2)oc2ccccc12, FC(F)(F)c1ccc(CN2C[C@@H]3C(c4ccccc4)C4(c5ccccc5)CC3(C4)[C@H]2c2ccccc2)cc1 (some centres undefined), CC(C)N(CCNC(=O)c1ccc(-n2c(=O)c(=O)[nH]c3ccccc32)cc1)C(C)C, Cc1ccccc1CSCC(=O)NC(=O)NC(C)(C)C, O=C(O)CCC(=O)NCc1ccc2[nH]c3c(c2c1)CCCC3, CCn1ncc(C2=NOC(C(=O)Nc3ccccc3C(=O)OC)C2)c1C (centres undefined), CO[C@H]1COC(=O)[C@@H](C)NC(=O)C/C=C\[C@@H](C)[C@H](OC)COC(=O)C/C=C\[C@@H]1C 1.2% [at 11.5 µM], CO/N=C\[C@@H](C)[C@H](OCc1ccccc1)C(C)C 1.85% [at 11.5 µM], CC(=O)OCC(=O)C1CCC2C3CCC4=CC(=O)CC[C@@]4(C)C3CC[C@]12C (some centres undefined), CC(C)[C@@H](OCc1ccccc1)[C@H](C)/C=N\OC[C@@H](C)[C@H](OCc1ccccc1)C(C)C -1.54% [at 11.5 µM], COC(=O)CC1C(C)(C)C(OC(C)=O)C2CC3=C4CC(=O)OC(c5ccoc5)[C@]4(C)CCC3[C@@]1(C)C2=O (some centres undefined), O=C(CSc1nc2ccccc2[nH]1)c1cccs1, CC(=O)Oc1c2c(c3c(c1CC=C(C)C)O[C@@]14C(=CC5CC1C(C)(C)OC4(C/C=C(\C)C(=O)O)C5=O)C3=O)OC(C)(CCC=C(C)C)C=C2 (some centres undefined), Cc1cc(C)cc(C#CC2C=CC(Oc3ccc(C4CCCC4)cc3)C(CO)O2)c1 (centres undefined) -0.183% [at 11.5 µM], Cc1sc2c(c1C)c(=O)n(-c1ccccc1)c1nncn21, CC(C)CN1CCc2nc(-c3ccccc3)c3c(c2C1)COC(C)C3 (centres undefined) -0.646% [at 11.5 µM], C=CCOC(=O)C(C(C)=O)C(NC(=O)OC)c1ccccc1 (centres undefined) -2.17% [at 11.5 µM], COc1c(C(C)C)oc2cc3oc(=O)ccc3cc12, Cc1oc(C)c(C(=O)NCCCC(=O)O)c1C(=O)NCCCC(=O)O, CC(CCC(=O)O)C1CCC2C3C(O)C[C@@H]4CC(O)CC[C@@]4(C)C3CC[C@@]12C (some centres undefined), CN(C)CCc1c[nH]c2ccc(Cn3cncn3)cc12, Nc1ncn(C2OC(CO)C(O)C2O)c(=O)n1 (centres undefined), Cc1occc1C(=O)Nc1nnc(C2CCCCC2)s1, Oc1ccc2c(c1)OCC1c3cc4c(cc3OC21)OCO4 (centres undefined), C#CCC(C(=O)OC)(C(=O)OC)C(C[N+](=O)[O-])c1ccccc1 (centres undefined) -0.949% [at 11.5 µM], O=C(c1cccs1)N1CCN(Cc2ccc3c(c2)OCO3)CC1, C=C[C@](C)(O)CCC1C(=C)CCC2[C@@](C)(CO)CCC[C@@]12C (some centres undefined), C=C1C([C@@]2(C)C(OC(C)=O)CC(=O)O[C@@](C)(COC(C)=O)C2CC(=O)OC)C(OC=O)C(OC(=O)C(O)C(C)CC)[C@]2(C)C(c3ccoc3)CC(=O)C12O (some centres undefined), CSc1ccc(Cl)c(C(=O)OCC(=O)N2CC(C)OC(C)C2)c1 (centres undefined), CC(C)(C)c1ccc(OC2C=CC(C#Cc3ccccc3)OC2CO)cc1 (centres undefined) -6.01% [at 11.5 µM], COc1cccc([C@H]2Oc3ccc(OC)cc3/C(=N\OCC[C@@H]3C=C[C@H](OC(C)=O)[C@H](COC(C)=O)O3)[C@@H]2O)c1 -0.817% [at 11.5 µM], CC(=O)OCCC(C)C, CCCNC(=O)OC[C@@H]1O[C@H](c2ccccc2)C=C[C@@H]1Oc1ccc(OC)cc1 -0.962% [at 11.5 µM], CO[C@H]1COC(=O)C/C=C\[C@H](C)COC(=O)[C@@H](OCc2ccccc2)/C=C\[C@@H]1C -1.1% [at 11.5 µM], C=CCNC(=O)CCCC(=O)NCC=C, Oc1cc(O)c2c(c1)OC(c1ccc(O)c(O)c1)C(O)C2 (centres undefined), Cn1c(=O)n2n(c1=O)[C@H]1[C@H](O)[C@H]3O[C@H]3C(=O)[C@H]1CC2 1.82% [at 11.5 µM], N#Cc1c(/N=C/N2CCCC2)oc(-c2ccccc2)c1-c1ccccc1, O=C(c1ccc(-n2cnnn2)cc1)N1CCN(C(c2ccccc2)c2ccccc2)CC1, CC(C)CO/N=C1/C[C@@H](O)[C@@H](O)[C@@H]2[C@@H]3C(=O)N(C[C@@H]4CCCO4)C(=O)[C@H]3CC[C@@H]12 -2.12% [at 11.5 µM], COC(=O)c1ccc(C(NC(=O)OCc2ccccc2)/C(C)=C/[C@@H](C)C(=O)NCc2cc(C)on2)cc1 (some centres undefined), COC(=O)[C@@H]1C[C@@]2(O)[C@H](O)[C@H](O)[C@H](O)C[C@H]2N1Cc1ccc(C)s1, OC(CCl)CCl, CCCn1c(-c2ccc(F)cc2)nc2c(NC3CCN(Cc4ccccc4)C3)nc(C)nc21 (centres undefined), CO[C@@H]1COC(=O)C/C=C\[C@H](C)[C@@H](NS(=O)(=O)c2ccc(C)cc2)COC(=O)C/C=C\[C@@H]1C 2.78% [at 11.5 µM] and -1.73% [at 11.5 µM], COC(=O)C1=C(N)Oc2cc(C)oc(=O)c2C1c1cccnc1 (centres undefined), COC(=O)C(C(=O)OC)[C@@H]1CCCC(=O)C1 -6.21% [at 11.5 µM], CO[C@H]1COC(=O)CCC[C@@H](C)[C@H](OC)COC(=O)[C@@H](C)NC(=O)C/C=C\[C@@H]1C -4.01% [at 11.5 µM], CC(C)C(NC(=O)OCc1ccccc1)C(=O)OCC(=O)N1C(C)CCCC1C (centres undefined), Cc1c(O)cc(O)c2c(=O)c(-c3ccc(O)cc3)coc12, C/C(CCN1CCCCc2nc(C)c(C)cc21)=N\O[C@@H](C)c1cn([C@@H]2COC[C@@H]2O)nn1 -3.82% [at 11.5 µM], Cc1cc(NC(=O)COn2nnc3ccccc32)no1, CCC1=C(OC(=O)N(CC)CC)N2C(=O)OC(=NCCc3c[nH]c4ccccc34)[C@]2(C)[C@H]2C1=CC[C@H]1C(=O)N(CC)C(=O)[C@H]12, C/C(CCN1CCc2nc(-c3ccccc3)c(-c3ccccc3)cc2C1)=N\O[C@@H](C)c1cn([C@@H]2COC[C@@H]2O)nn1 -2.17% [at 11.5 µM], CCCN1Cc2cccc(C(=O)NCc3ccccc3)c2C1=O, COC(=O)C1=C(C)N(Cc2ccccc2)C2=C3C(=O)N(c4ccccc4)C(=O)C3[C@@](O)(C(=O)OC)C(=O)N2C1c1ccccc1 (some centres undefined) 2.38% [at 11.5 µM], CCS(=O)(=O)N(C)[C@@H]1c2cc(C#N)ccc2OC(C)(C)[C@H]1O, CC(C)C(N)C(=O)OCCOCn1cnc2c(=O)[nH]c(N)nc21 (centres undefined), CN(CCOc1ccc(CC2SC(=O)NC2=O)cc1)c1ccccn1 (centres undefined), CC(C)C(=O)Nc1cccc(C(=O)Nc2ccc3c(c2)OCO3)c1, O=C(O)C(O)[C@@](O)(Cc1ccc(O)cc1)C(=O)O (some centres undefined), CCOC(=O)C1C(=O)C=C(c2ccc(OC)cc2)CC1c1ccco1 (centres undefined), COc1ccc(/C=C/NC(=O)Cc2ccc(OC)c(OC)c2)cc1 -0.944% [at 11.5 µM] and -1% [at 11.5 µM], C=CC(=O)c1ccc2ccccc2c1, CC1(C)OC2CO[C@]3(COS(N)(=O)=O)OC(C)(C)OC3C2O1 (some centres undefined), O=C(c1cnccn1)N1CCC2(CCCN(Cc3ccccc3)C2)CC1, CCN1CCCC1CNC(=O)Cn1cnc2ccc(S(=O)(=O)N3CCC(C)CC3)cc2c1=O (centres undefined), CCCCNc1nc(C)nc2c1nc(-c1ccccc1)n2CCCCN(CC)CC, CC1OC(OCC2OC(Oc3c(-c4ccc(O)c(O)c4)oc4cc(O)cc(O)c4c3=O)C(O)C(O)C2O)[C@@H](O)C(O)C1O (some centres undefined), COc1ccc(CCC(=O)c2c(O)cc(OC3OC(CO)C(O)C(O)C3O[C@@H]3OC(C)C(O)C(O)C3O)cc2O)cc1O (some centres undefined), CC(=O)OCC1OC(C#CCCCc2ccccc2)C=CC1OC(C)=O (centres undefined) -0.276% [at 11.5 µM] and -3.22% [at 11.5 µM], CN(C)CCCCNC(=O)c1ccc(Cc2nc3ccccc3[nH]2)cc1, COC(=O)c1ccc(C23CC4(C2)[C@H](CN(Cc2cccnc2)[C@@H]4c2ccccc2)C3c2ccc(Cl)nc2)cc1 (some centres undefined), CN(C)/C=N/c1cc(=O)n(C)c(=O)n1CC1CC1, CS(=O)(=O)N(CC(=O)NCc1ccco1)c1ccc2c(c1)OCO2, CO[C@H]1COC(=O)[C@H](Cc2ccccc2)NC(=O)C/C=C\[C@@H](C)[C@H](OC)COC(=O)C/C=C\[C@@H]1C -1.56% [at 11.5 µM], O=C1NS(=O)(=O)c2ccccc21, CC1(C)C=CC(=O)[C@]2(C)C1CC(=O)[C@]1(C)C2CC[C@@]2(C)C(c3ccoc3)OC(=O)C3OC321 (some centres undefined), CC(=O)OCC(=O)[C@@]1(O)CCC2C3CCC4=CC(=O)CC[C@]4(C)C3C(=O)C[C@]21C (some centres undefined)
